The target in test [1] is Peroxisome proliferator-activated receptor gamma (Homo sapiens) (UniProt P37231). In words: OT_PPARg_PPARgSRC1_1440: Odyssey Thera (OT) 24-hour Protein-Complementation Assay for Peroxisome Proliferator-activated Receptor Gamma/ SRC-1 Co-activator (AID 2283388).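 Further: nuclear to cytoplasmic ratio of reconstituted Venus YFP fluorescence in fixed imaged cells.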 The procedure, abridged: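 Readout: nuclear-to-cytoplasmic 488 nm fluorescence ratio, ≥350 cells per image, 8 images per well, after 24 h compound exposure of HEK293T expressing PPARg/SRC-1 split-YFP fusions. Activity fitted in positive direction against DMSO.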
Peroxisome proliferator-activated receptor gamma (Homo sapiens), sequence (P37231 whole entry, looked up, the tested form may be a part): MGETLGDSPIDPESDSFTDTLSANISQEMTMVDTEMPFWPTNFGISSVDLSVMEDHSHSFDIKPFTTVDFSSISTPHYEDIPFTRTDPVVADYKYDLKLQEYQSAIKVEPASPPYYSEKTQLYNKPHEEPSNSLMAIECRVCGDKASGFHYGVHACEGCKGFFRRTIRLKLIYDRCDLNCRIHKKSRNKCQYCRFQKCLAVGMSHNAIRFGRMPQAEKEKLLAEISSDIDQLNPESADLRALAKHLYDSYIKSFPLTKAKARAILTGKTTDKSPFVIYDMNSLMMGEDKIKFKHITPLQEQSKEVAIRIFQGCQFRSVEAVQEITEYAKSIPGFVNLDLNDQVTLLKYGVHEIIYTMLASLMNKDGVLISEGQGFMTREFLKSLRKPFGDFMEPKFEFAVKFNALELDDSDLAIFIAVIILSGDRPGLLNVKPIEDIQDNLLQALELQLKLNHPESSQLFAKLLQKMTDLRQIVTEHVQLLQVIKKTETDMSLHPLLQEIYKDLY

Test [2] in a line: ATG_XTT_Cytotoxicity: Cytotoxicity Assessment in the Attagene TRANS-FACTORIAL HepG2 Assay (AID 2283584). The method, boiled down:
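XTT readout of cell number in transfected HepG2 cells, 24 h post-dosing; DMSO serves as negative control and baseline, with activity taken as loss of viability signal.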

The nature of test [3]: TOX21_p53_BLA_p2_viability: Viability Assessment in the Tox21 HCT-116 p53 Agonism Beta-lactamase Assay, Phase 2 (AID 2283591).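 Further: compound exposure lasted 16 h at 37 °C; actives lower the ATP signal meaning cytotoxicity.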 The method, boiled down:
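HCT-116 p53-bla cells (4000/well) rested 5 h at 37C, then received compounds in DMSO (217-fold dilution) for 16 h at 37C, 5% CO2. After the CCF4 read, CellTiter-Glo was added; ATP luminescence was read after 30 min at room temperature.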

For test [4], the target named is Cellular tumor antigen p53 (Homo sapiens) (UniProt P04637). The experiment in a line: TOX21_p53_BLA_p2_ratio: Tox21 HCT-116 p53 Agonism Beta-lactamase Assay, Ratio, Phase 2 (AID 2283592). The method, boiled down: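 In this cell-based reporter format, HCT116 cells were dosed with chemicals delivered from DMSO by 217-fold dilution and incubated 16 h at 37C. Emission at 460 and 530 nm after 2 h CCF4-AM loading provided the ratio, fitted upward versus DMSO.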
Cellular tumor antigen p53 (Homo sapiens), sequence (P04637 whole entry, looked up): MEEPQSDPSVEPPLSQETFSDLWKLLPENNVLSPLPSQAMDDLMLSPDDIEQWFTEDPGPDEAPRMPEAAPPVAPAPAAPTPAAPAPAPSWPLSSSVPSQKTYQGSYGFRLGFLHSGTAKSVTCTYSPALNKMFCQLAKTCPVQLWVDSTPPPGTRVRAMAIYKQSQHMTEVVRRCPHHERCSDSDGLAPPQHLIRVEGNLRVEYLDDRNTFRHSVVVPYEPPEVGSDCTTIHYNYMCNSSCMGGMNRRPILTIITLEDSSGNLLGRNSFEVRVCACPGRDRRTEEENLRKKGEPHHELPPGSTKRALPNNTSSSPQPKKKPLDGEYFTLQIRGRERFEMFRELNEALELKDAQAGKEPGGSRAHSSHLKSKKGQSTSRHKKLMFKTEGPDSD

Test [5] can be described thus: TOX21_p53_BLA_p4_viability: Viability Assessment in the Tox21 HCT-116 p53 Agonism Beta-lactamase Assay, Phase 4 (AID 2283597).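 Further: hits lower the luminescence signal meaning cytotoxicity.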 The procedure, abridged:
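We seeded HCT116 p53 reporter cells at 4000/well and waited 5 h. We then added compounds in DMSO at a 217-fold dilution and incubated for 16 h. Viability was read as CellTiter-Glo luminescence after 30 min at RT.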

The target of test [6] is Cellular tumor antigen p53 (Homo sapiens) (UniProt P04637). In words: TOX21_p53_BLA_p5_ratio: Tox21 HCT-116 p53 Agonism Beta-lactamase Assay, Ratio, Phase 5 (AID 2283599). The method, boiled down:
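HCT-116 cells carrying a p53-inducible beta-lactamase reporter were seeded at 4000 cells/well and dosed after 5 h with compound in DMSO (217-fold dilution). After 16 h at 37C, CCF4-AM substrate was added for 2 h, and the 460/530 nm emission ratio was scored as gain-of-signal versus DMSO.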

Test [7] shares this target. The experiment in a line: TOX21_p53_BLA_p3_ratio: Tox21 HCT-116 p53 Agonism Beta-lactamase Assay, Ratio, Phase 3 (AID 2283596). The procedure, abridged:
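HCT116 p53-bla cells (4000/well) given compound in DMSO (217-fold dilution) after 5 h, incubated 16 h at 37C. CCF4-AM substrate 2 h at room temperature; 460/530 nm emission ratio, gain fitted against DMSO.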

Test [8] in a line: CEETOX_H295R_11DCORT: CeeTox H295R High-throughput Steroidogenesis Assay for 11-Deoxycortisol (11DCORT) (AID 2283432; active means hit-call score of the fitted dose curve at least 0.9, where 1 is the maximum; inactive means score below 0.9;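 on AC50: 11-deoxycortisol secreted into the medium measured by LC-MS/MS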). The note with it: actives raise or lower the signal. The procedure, abridged:
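Human adrenal H295R cells were prestimulated with 10 uM forskolin for 48 h, then exposed to test chemical (0.1% DMSO final) for 48 h. Medium 11-deoxycortisol was quantified by MTBE extraction and HPLC-MS/MS; bidirectional fitting relative to DMSO.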

Test [9] is described as follows: CEETOX_H295R_OHPREG: CeeTox H295R High-throughput Steroidogenesis Assay for OH-Pregnenolone (OHPREG) (AID 2283434; active means hit-call score of the fitted dose curve at least 0.9, where 1 is the maximum; inactive means score below 0.9). As to conditions: actives raise or lower the signal. The method, boiled down: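 Human adrenal H295R cells were prestimulated 48 h with 10 uM forskolin, then exposed 48 h to chemical in 0.1% DMSO. Medium 17alpha-hydroxypregnenolone was quantified by HPLC-MS/MS after MTBE extraction; bidirectional fitting versus DMSO baseline.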

Test [10] can be described thus: CEETOX_H295R_ANDR: CeeTox H295R High-throughput Steroidogenesis Assay for Androstenedione (ANDR) (AID 2283436; active means hit-call score of the fitted dose curve at least 0.9, where 1 is the maximum; inactive means score below 0.9). The note with it: actives raise or lower the signal. The procedure, abridged:
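H295R human adrenal cells (passages ≤10) were exposed to test chemicals for 48 h; androstenedione in medium was MTBE-extracted and quantified by HPLC-MS/MS against a 7-point standard curve. Bidirectional fitting used DMSO as baseline.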

The nature of test [11]: CEETOX_H295R_CORTIC: CeeTox H295R High-throughput Steroidogenesis Assay for Corticosterone (CORTIC) (AID 2283437; active means hit-call score of the fitted dose curve at least 0.9, where 1 is the maximum; inactive means score below 0.9;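 further: corticosterone secreted into medium quantified by mass spectrometry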). As to conditions: actives raise or lower the signal. The method, boiled down: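 H295R cells were prestimulated 48 h with 10 uM forskolin, then exposed 48 h to test chemical in 0.1% DMSO. Medium corticosterone was MTBE-extracted and quantified by HPLC-MS/MS; bidirectional fit versus DMSO baseline.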

A short description of test [12]: CEETOX_H295R_CORTISOL: CeeTox H295R High-throughput Steroidogenesis Assay for Cortisol (AID 2283438; active means hit-call score of the fitted dose curve at least 0.9, where 1 is the maximum; inactive means score below 0.9;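 further: cortisol secreted into medium quantified by LC-MS/MS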). As to conditions: actives raise or lower the signal. The method, boiled down:
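Forskolin 10 uM 48 h prestim → test cmpd in DMSO (0.1% final) 48 h → medium MTBE-extracted → LC-MS/MS cortisol vs 7-pt std curve. Gain/loss of signal fitted vs DMSO. MTT viability in same wells.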

Test [13] is described as follows: CEETOX_H295R_DOC: CeeTox H295R High-throughput Steroidogenesis Assay for DOC (AID 2283439; active means hit-call score of the fitted dose curve at least 0.9, where 1 is the maximum; inactive means score below 0.9). As to conditions: actives raise or lower the signal. The procedure, abridged:
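Readout: 11-deoxycorticosterone in culture medium by reverse-phase C18 HPLC with ESI+ tandem MS after MTBE extraction. Cells: H295R, forskolin-primed (10 uM, 48 h), chemical-treated 48 h; DMSO 0.1% final. Activity fitted bidirectionally versus DMSO.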

Test [14] can be described thus: CEETOX_H295R_ESTRADIOL: CeeTox H295R High-throughput Steroidogenesis Assay for Estradiol (AID 2283440; active means hit-call score of the fitted dose curve at least 0.9, where 1 is the maximum; inactive means score below 0.9;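 further: estradiol secreted into medium quantified by LC-MS/MS after dansyl derivatisation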). The note with it: actives raise or lower the signal. The procedure, abridged: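 H295R, 48 h forskolin (10 uM) prestim → 48 h compound, 0.1% DMSO final. Estradiol in medium: MTBE extraction, dansyl chloride derivatization, LC-MS/MS. Fit bidirectional vs DMSO baseline; MTT viability in same wells.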

Test [15] is described as follows: CEETOX_H295R_ESTRONE: CeeTox H295R High-throughput Steroidogenesis Assay for Estrone (AID 2283441; active means hit-call score of the fitted dose curve at least 0.9, where 1 is the maximum; inactive means score below 0.9;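 further: estrone secreted into medium measured by LC-MS/MS after dansyl derivatization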). The note with it: actives raise or lower the signal. The procedure, abridged:
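H295R cells prestimulated 48 h with 10 uM forskolin, then exposed 48 h to chemicals in 0.1% DMSO final; estrone in medium extracted with MTBE, dansyl-derivatized, quantified by HPLC-MS/MS; bidirectional fitting versus DMSO, viability by MTT.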

The nature of test [16]: CEETOX_H295R_TESTO: CeeTox H295R High-throughput Steroidogenesis Assay for Testosterone (TESTO) (AID 2283457; active means hit-call score of the fitted dose curve at least 0.9, where 1 is the maximum; inactive means score below 0.9). As to conditions: actives raise or lower the signal. The procedure, abridged: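 Readout: testosterone quantified by HPLC-MS/MS (C18, ESI positive) after MTBE liquid-liquid extraction of culture medium. Cells were H295R, 48 h chemical exposure per OECD 456 with modifications. Gain or loss of signal fitted relative to DMSO.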

A short description of test [17]: TOX21_p53_BLA_p5_viability: Viability Assessment in the Tox21 HCT-116 p53 Agonism Beta-lactamase Assay, Phase 5 (AID 2283600). The method, boiled down:
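Compounds, pinned from DMSO at 217-fold dilution, were left on the cells for 16 h. The viability endpoint was ATP content measured by CellTiter-Glo luminescence, where falling signal reflects cytotoxicity.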

The target in test [18] is Cellular tumor antigen p53 (Homo sapiens) (UniProt P04637). The experiment in a line: TOX21_p53_BLA_p4_ratio: Tox21 HCT-116 p53 Agonism Beta-lactamase Assay, Ratio, Phase 4 (AID 2283601). The procedure, abridged:
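HCT116 cells carrying an inducible beta-lactamase reporter were plated at 4000 cells/well, rested 5 h, then exposed to compounds in DMSO (217-fold dilution) for 16 h at 37C. CCF4-AM substrate was loaded 2 h at room temperature; 460/530 nm emission ratio scored gain-of-signal versus DMSO.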

The nature of test [19]: TOX21_p53_BLA_p3_viability: Viability Assessment in the Tox21 HCT-116 p53 Agonism Beta-lactamase Assay, Phase 3 (AID 2283593).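 Further: cells exposed to compound for 16 h before reading.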 The method, boiled down: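 HCT-116 cells (4000/well) rested 5 h at 37C, then got DMSO compounds by pin tool (217-fold dilution) for 16 h at 37C, 5% CO2. After the bla read, CellTiter-Glo was added and luminescence read at 30 min, room temperature.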

Test [20] is described as follows: CCTE_Simmons_CellTiterGLO_HEK293T: Viability Assessment in CCTE's Assays for Thyroperoxidase (TPO) Inhibition, Simmons Lab (AID 2283665). The method, boiled down:
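HEK293T, 10 000 cells/well, DMEM + 1% FBS; 8-pt titration 5 nM–87.5 uM [final], 0.5% DMSO; 24 hr, 37C, 5% CO2; CellTiter-Glo luminescence; n=3 biological replicates.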

Records with an inconclusive call do not appear. Activity calls are given as the source filed them. How the source made its calls, unless noted: active means hit-call score of the fitted dose curve at least 0.9, where 1 is the maximum; inconclusive means response in the unintended direction; inactive means score below 0.9.

On to `O=C(OCC1CCC2OC2C1)C1CCC2OC2C1` (configuration not stated), for which the result in test [1], in test [2], in test [3], in [4], in test [5] and in test [6] was inactive.

`O=C(c1ccccc1)C1CCC1`: the result in test [1] and in test [2] was inactive.

Turning to `C=C[Si](C)(C)O[Si](C)(C)C=C`, the result in test [1], in test [2], in test [3], in test [4] and in [7] was inactive.

On to `Oc1ccc(Cl)cc1Cc1cc(Cl)ccc1O`, for which the compound was classed as inactive in test [1], in test [9], in test [10], in test [11], in test [12] and in [13]. Also, the outcome in test [14], in test [15] and in test [16] was inactive. Also, the AC50 in [8] is 6.93 µM (active).

As to `O=C(C=Cc1ccccc1)OCc1ccccc1`, the compound was called inactive in test [1], in [8], in test [12], in test [13], in test [14] and in test [15]. For the same compound, the compound was classed as inactive in test [2], in test [3], in test [4], in test [7], in test [5] and in test [6]. For the same compound, the call in test [17] and in test [18] was inactive. The AC50 in test [9] was 50 µM (active); in [11], 36.2 µM (active).

As to `OC1CCCCCCCCCCC1`, the call in test [1], in [2], in test [3], in test [4], in test [7] and in test [5] was inactive. Besides, the result in test [6], in test [17] and in test [18] was inactive.

On to `CN(C)c1ccc(N=Nc2ccccc2C(=O)O)cc1`, for which the compound was classed as inactive in test [1], in [2], in test [4], in test [6] and in [18]. The AC50 in [3] was 75.8 µM (active); in [5] it was 68 µM (active).

For `CCCCCCCOC(=O)CCC`, the result in test [1] and in [2] was inactive.

Regarding `O=S(=O)(O)c1ccccc1C=Cc1ccc(-c2ccc(C=Cc3ccccc3S(=O)(=O)O)cc2)cc1`, the result in test [1], in test [2], in test [3], in test [4], in [19] and in test [7] was inactive. Also, in test [20], the call was inactive. Also, the AC50 in [6] and in test [18] was 11.4 µM (active) each time.

For the compound `CC(C)c1ccc2c(C(C)C)cc(C(C)C)c(S(=O)(=O)O)c2c1`, the call in test [1], in [2], in [3], in test [4], in test [19] and in test [7] was inactive. The outcome in test [6], in [17] and in test [18] was inactive. The AC50 in test [5] is 89.7 µM (active).

In the case of `CCOC(=O)Cc1cccc2ccccc12`, the compound was classed as inactive in [1], in [11], in test [12], in [14], in test [15] and in test [3]. Further, the result in [4], in test [19], in test [5], in test [6] and in test [18] was inactive. Also, the AC50 in test [8] is 34.3 µM (active); in test [9], 61.3 µM (active); in test [13] it was 30.8 µM (active).

For `CC(C)c1ccc2cc(C(C)C)ccc2c1`, the compound was called inactive in test [1] and in [2].

Turning to `CC(=O)OC(C)C`, the outcome in test [1], in test [2], in test [3], in [4], in [19] and in test [7] was inactive. The call in test [5], in [6], in test [17] and in test [18] was inactive.

(Values after PubChem BioAssay (EPA / NIEHS).)
